Parameters in all cases: scale not given: direction of the effect not stated beside the values
Assay [1] concerns the target Protein translocase subunit SecA (Escherichia coli (strain K12)) (UniProt P10408). Description: Assay to Identify E. coli SecA ATPase Inhibitors. Conditions: 30 µM. The format is functional.
For assay [2], the target named is T1, Ubiquitin-activating enzyme e1, putative (Leishmania donovani (strain BPK282A1)) (UniProt E9BSI1).
T1 sequence (whole entry): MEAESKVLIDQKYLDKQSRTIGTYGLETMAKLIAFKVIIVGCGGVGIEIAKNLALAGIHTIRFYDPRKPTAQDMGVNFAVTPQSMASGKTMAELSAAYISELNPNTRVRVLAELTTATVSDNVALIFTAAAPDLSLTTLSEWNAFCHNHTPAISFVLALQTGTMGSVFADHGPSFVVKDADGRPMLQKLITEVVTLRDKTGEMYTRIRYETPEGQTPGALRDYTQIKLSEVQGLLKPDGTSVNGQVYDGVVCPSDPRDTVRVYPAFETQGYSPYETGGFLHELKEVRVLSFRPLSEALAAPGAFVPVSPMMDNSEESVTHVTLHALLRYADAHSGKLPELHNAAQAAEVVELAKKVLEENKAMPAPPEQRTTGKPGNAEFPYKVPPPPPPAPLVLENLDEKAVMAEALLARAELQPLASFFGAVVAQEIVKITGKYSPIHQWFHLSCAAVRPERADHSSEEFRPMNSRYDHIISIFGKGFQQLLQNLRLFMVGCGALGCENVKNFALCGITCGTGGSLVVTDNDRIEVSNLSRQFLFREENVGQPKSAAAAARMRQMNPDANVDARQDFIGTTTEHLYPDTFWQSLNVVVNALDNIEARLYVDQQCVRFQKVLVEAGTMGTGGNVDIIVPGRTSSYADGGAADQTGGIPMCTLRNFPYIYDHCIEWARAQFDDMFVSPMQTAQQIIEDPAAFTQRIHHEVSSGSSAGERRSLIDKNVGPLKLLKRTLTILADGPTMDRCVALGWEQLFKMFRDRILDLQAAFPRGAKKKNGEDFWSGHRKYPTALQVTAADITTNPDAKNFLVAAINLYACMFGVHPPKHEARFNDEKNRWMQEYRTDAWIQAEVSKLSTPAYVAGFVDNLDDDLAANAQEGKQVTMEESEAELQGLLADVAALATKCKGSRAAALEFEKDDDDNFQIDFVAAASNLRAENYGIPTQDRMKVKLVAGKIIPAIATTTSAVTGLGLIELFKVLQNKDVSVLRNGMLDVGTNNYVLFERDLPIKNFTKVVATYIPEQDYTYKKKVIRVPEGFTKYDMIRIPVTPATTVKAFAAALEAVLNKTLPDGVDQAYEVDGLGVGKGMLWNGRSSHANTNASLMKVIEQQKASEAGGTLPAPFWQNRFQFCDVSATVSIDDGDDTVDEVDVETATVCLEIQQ
Description: Leishmania donovani Ubiquitin Activating Enzyme (LdE1). The format is functional. To be noted: 30 µM.

Assay [3] has as its target AMP-activated protein kinase, AMPK (Homo sapiens) (UniProt P54646+O43741+P54619+Q9UGJ0+Q9Y478+Q13131+Q9UGI9). The assay is described as follows: AMP-dependent Kinase enzyme assay. An in vitro enzyme assay that detects ADP turnover that is directly proportional to AMPK activity. This uses naive AMPK that is activated during the assay with MK-8722. The format is functional. To be noted: 30 µM.

Assay [4] concerns the target Sialic acid-binding Ig-like lectin 9 (Homo sapiens) (UniProt Q9Y336). Description: Hs-Siglec9 ALPHAscreen SOP 20170721. Conditions: 10 µM. A general note: In Alpha technology, singlet oxygen from a donor bead excites a nearby acceptor bead.
In assay [5] the test system is Trypanosoma cruzi. The assay is described as follows: Trypanosoma cruzi phosphomannomutase and mannose-1-phosphate guanylyltransferase assay. The format is functional. Conditions: 10 µM.
Assay [6] concerns the target T2, Arginase-2, mitochondrial (Homo sapiens) (UniProt P78540).
T2 sequence (whole entry): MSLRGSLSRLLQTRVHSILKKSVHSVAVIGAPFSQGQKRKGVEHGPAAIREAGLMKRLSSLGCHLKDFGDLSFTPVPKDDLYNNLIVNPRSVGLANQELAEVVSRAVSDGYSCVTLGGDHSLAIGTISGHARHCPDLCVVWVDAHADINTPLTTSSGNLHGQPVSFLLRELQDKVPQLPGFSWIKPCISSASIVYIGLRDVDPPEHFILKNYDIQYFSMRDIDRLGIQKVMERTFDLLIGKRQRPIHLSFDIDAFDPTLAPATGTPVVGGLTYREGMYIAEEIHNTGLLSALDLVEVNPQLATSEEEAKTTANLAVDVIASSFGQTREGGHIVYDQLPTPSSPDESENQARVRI
The assay is described as follows: in vitro enzyme assay to detect the production of urea directly proportional to the activity of Arginase II. Note: in the data most compounds retested in dose-response had high values. The format is functional. To be noted: 33.3 µM.

Assay [7] has as its target T3, Proteasome subunit beta (Trypanosoma cruzi) (UniProt O96673).
T3 sequence (whole entry): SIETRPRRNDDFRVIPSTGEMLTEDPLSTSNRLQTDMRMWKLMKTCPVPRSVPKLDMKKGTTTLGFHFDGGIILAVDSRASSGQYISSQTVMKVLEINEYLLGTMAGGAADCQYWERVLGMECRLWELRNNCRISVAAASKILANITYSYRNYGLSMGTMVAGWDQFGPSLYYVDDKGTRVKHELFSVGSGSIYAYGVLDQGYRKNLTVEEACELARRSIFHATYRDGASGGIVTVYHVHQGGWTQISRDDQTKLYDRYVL
Description: Trypanosoma cruzi proteasome chymotrypsin-like activity (TcProtChymo) assay. Note: in the data most compounds retested in dose-response had high values. The format is functional. Conditions: 9.37 µM.

Assay [8] is filed under the species Homo sapiens. The assay is described as follows: To identify inhibition of the IFN signalling (Jak-Stat) pathway via expression of an eGFP reporter gene under the control of an IFN-stimulated response element (ISRE) containing MxA promoter. The format is functional. Conditions: 30 µM. On the technique in general: A reporter such as luciferase makes a cellular process visible.

The target in assay [9] is T4, Tyrosyl-tRNA synthetase, putative (Trypanosoma cruzi (strain CL Brener)) (UniProt Q4DSP6).
T4 sequence (whole entry): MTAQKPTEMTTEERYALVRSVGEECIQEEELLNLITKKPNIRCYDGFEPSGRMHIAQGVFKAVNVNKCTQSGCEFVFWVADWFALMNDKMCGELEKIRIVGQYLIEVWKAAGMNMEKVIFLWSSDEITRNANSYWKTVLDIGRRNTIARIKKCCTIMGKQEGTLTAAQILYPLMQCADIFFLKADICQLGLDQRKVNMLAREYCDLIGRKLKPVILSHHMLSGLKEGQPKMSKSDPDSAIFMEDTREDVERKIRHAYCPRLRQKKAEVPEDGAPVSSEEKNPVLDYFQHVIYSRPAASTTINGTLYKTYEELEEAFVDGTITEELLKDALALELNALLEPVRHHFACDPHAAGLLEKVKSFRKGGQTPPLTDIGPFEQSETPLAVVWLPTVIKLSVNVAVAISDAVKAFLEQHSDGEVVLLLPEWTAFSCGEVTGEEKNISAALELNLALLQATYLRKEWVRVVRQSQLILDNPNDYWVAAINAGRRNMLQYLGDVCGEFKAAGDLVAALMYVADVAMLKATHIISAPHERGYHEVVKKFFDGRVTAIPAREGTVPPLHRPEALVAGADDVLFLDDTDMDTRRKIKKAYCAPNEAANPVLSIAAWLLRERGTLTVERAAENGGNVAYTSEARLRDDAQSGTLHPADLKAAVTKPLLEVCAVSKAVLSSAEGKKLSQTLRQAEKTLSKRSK
Description: Trypanosoma cruzi tyrosyl tRNA synthetase (TcYRS) _High Tyrosine SOP. Note: in the data most compounds retested in dose-response had high values. The format is functional. To be noted: 30 µM.

For assay [10], the target named is T4, Tyrosyl-tRNA synthetase, putative (Trypanosoma cruzi (strain CL Brener)). The assay is described as follows: Trypanosoma cruzi tyrosyl tRNA synthetase (TcYRS) SOP. The format is functional. To be noted: 30 µM.
Assay [11] deals with Chromo domain-containing protein 1 (Saccharomyces cerevisiae (strain ATCC 204508 / S288c) (Baker's yeast)) (UniProt P32657). Description: ScCHD-1 Enzyme Inhibition Assay. Note: in the data most compounds retested in dose-response had high values. The format is functional. To be noted: 30 µM.

For some of these results: Entries with a potency or affinity are not part of this list.

Sequence of Sialic acid-binding Ig-like lectin 9 (Homo sapiens) (Q9Y336 whole entry): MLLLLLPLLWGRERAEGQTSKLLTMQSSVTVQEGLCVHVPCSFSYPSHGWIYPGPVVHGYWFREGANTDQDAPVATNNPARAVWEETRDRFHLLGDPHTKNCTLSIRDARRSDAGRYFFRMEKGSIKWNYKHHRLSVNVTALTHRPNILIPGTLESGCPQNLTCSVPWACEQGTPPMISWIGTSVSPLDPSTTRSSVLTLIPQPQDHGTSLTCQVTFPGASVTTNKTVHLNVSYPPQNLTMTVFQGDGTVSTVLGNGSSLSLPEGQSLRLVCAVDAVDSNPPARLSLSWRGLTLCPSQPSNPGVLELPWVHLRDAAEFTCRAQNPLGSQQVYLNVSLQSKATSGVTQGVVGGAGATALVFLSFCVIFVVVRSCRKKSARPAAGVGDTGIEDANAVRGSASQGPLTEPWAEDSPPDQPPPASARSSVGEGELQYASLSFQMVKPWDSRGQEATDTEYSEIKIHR
Sequence of Chromo domain-containing protein 1 (Saccharomyces cerevisiae (strain ATCC 204508 / S288c) (Baker's yeast)) (P32657 whole entry, the tested form may be a part): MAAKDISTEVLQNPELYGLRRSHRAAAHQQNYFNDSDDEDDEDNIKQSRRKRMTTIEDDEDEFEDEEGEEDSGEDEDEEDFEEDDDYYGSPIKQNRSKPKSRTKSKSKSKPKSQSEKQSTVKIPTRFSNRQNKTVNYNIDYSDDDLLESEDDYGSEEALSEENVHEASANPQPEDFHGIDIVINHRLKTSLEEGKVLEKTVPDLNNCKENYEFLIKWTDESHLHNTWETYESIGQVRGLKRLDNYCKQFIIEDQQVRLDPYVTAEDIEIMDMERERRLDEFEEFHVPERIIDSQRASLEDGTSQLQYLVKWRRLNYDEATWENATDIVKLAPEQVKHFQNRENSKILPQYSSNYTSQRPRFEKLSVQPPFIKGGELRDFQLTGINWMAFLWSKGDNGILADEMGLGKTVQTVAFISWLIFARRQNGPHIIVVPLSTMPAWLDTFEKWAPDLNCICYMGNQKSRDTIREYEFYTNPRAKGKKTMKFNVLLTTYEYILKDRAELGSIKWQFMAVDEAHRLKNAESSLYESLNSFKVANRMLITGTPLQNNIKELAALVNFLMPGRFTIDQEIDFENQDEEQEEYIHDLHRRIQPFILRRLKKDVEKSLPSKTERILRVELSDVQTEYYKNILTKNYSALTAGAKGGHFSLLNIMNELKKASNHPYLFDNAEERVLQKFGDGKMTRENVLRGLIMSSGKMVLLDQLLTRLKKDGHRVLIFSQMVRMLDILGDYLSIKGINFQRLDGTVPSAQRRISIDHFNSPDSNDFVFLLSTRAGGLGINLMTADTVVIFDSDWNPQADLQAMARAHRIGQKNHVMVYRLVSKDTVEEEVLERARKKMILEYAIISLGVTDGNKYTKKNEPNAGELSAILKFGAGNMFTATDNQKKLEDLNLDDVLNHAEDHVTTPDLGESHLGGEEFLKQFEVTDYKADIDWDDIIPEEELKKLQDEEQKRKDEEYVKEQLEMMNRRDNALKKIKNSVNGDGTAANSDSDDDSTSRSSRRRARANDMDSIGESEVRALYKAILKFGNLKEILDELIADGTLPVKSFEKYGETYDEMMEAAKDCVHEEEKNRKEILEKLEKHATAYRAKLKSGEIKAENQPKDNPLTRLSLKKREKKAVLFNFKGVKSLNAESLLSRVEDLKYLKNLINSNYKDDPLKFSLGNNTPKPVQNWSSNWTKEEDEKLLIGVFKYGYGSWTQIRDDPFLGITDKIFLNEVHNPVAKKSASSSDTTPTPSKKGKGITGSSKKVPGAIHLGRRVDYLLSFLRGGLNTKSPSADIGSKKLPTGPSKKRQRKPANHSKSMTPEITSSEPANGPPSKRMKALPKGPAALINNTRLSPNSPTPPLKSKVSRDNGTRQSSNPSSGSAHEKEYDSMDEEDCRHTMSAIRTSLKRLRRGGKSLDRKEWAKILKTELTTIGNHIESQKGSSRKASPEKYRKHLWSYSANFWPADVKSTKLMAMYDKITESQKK
Sequence of Protein translocase subunit SecA (Escherichia coli (strain K12)) (P10408 whole entry): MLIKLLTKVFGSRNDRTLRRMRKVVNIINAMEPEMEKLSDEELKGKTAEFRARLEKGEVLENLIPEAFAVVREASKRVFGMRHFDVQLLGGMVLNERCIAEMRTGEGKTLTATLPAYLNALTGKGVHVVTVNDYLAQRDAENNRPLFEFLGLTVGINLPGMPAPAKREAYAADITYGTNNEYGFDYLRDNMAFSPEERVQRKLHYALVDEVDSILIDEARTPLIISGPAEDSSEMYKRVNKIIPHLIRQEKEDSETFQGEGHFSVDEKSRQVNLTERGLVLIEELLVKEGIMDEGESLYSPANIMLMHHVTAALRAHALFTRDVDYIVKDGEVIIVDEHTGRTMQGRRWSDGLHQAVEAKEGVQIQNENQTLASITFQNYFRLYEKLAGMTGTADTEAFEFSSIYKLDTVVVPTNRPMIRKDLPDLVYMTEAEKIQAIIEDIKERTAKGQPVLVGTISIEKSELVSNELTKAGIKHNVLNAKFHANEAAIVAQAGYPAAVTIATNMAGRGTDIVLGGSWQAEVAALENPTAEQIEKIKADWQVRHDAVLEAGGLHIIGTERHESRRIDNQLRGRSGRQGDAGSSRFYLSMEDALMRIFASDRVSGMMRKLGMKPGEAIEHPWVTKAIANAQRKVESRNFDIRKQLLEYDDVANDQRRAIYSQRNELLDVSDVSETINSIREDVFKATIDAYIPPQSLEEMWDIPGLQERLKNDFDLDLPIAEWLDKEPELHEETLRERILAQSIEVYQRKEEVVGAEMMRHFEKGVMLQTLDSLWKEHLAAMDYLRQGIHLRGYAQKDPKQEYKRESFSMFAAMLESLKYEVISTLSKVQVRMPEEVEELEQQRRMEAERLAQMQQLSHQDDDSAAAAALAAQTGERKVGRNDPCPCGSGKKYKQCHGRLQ

Regarding `CN(C(=O)c1cccc(C(=O)NS(C)(=O)=O)c1)c1ccccc1`, the Percent Effect in assay [1] was -5.66%; in assay [2], 15.6%; in [3], 1.54%; in [4], 14.7%; in assay [5], 6.98%; in [6], -24.8%. The Percent Effect is 16.5% in assay [7]; 4.53% in assay [8]; 6.45% in assay [9]; 13.6% in assay [10]; -2.26% in [11].
Consider `CN(CCN1CCCCC1)C(=O)c1cc(CN2CCOCC2)on1`, for which the Percent Effect in [1] is -2.82%; in assay [2], 8.22%; in [3] it was -18.2%; in assay [4] it was -4.57%; in [5] it was 2.74%; in assay [6], 1.82%. For the same compound, the Percent Effect in assay [7] is 21.8%; in [8] it was -8.25%; in [9], 7.53%; in [10], 20%; in [11] it was -3.28%.
Regarding `CCc1cnc(CN(C)C2CCN(CCS(C)(=O)=O)C2)o1` (stereo unspecified), the Percent Effect in [1] was -1.6%; in [2] it was -1.39%; in assay [3] it was -3.86%; in assay [4], -4.8%; in assay [5], -5.54%; in assay [6], 2.21%. The Percent Effect in assay [7] was 3.51%; in [8], -7.25%; in assay [9], 0%; in assay [10] it was 2.56%; in assay [11], 0.436%.
Turning to `CC1CN(C(=O)CN(Cc2ccccc2Br)C2CC2)CCO1` (stereo unspecified), the Percent Effect in assay [1] was -1.13%; in assay [2], 0%; in assay [3], 4.5%; in [4] it was 0.479%; in assay [5], 3.82%; in assay [6] it was -3.16%. The Percent Effect in assay [7] was -4.77%; in assay [8], 13.8%; in [9], 3.81%; in assay [10], 7.06%; in assay [11] it was -7.55%.
In the case of `Cc1[nH]nc2ncc(C(=O)N3CCN(CC(C)C)CC3)cc12`, the Percent Effect in [1] was -2.98%; in assay [2], 15.8%; in assay [3], 10.4%; in assay [4], -2.95%; in assay [5], 7.56%; in [6], -3.24%. Also, the Percent Effect was 7.36% in assay [7]; -2.6% in [8]; 8.37% in assay [9]; 23.5% in assay [10]; -7.62% in assay [11].
`O=C1CC2(CCN(CC3CC3)C2)CN1c1cccc(F)c1` (stereo unspecified): the Percent Effect in [1] was -0.129%; in [2] it was 10.8%; in [3], -7.34%; in [4], 0.348%; in assay [5] it was -3.81%; in [6], 1.24%. The Percent Effect in [7] was 4.38%; in assay [8] it was -6.1%; in assay [9], 3.23%; in [10], 11.1%; in [11], -0.923%.
As for `Cn1nc2c(cc1=O)CN(CC(=O)Nc1ccc(Cl)cn1)CC2`, the Percent Effect in assay [1] was -3.42%; in assay [2], 18.1%; in assay [3] it was -417%; in assay [4], 5.46%; in [5], -0.291%; in assay [6] it was -1.32%. In addition, the Percent Effect was 12.3% in assay [7]; -2.31% in assay [8]; -2.1% in [9]; -5.13% in assay [10]; -1.83% in [11].
Turning to `CC(C)=CCN1CCOC(Cn2nc(C)cc2C)C1` (stereo unspecified), the Percent Effect in assay [1] was 2.83%; in assay [2], 18.4%; in [3], 3.22%; in assay [4], -4.58%; in [5] it was -8.27%; in assay [6], -1.92%. Further, the Percent Effect in [7] is 16.7%; in assay [8], 8.7%; in assay [9] it was 3.43%; in assay [10], 17.1%; in assay [11] it was -11.3%.
Take `CCOCCNc1nc(C2CCCC2)nc2c1cnn2C`: the Percent Effect in [1] is -4.35%; in [2], 2.74%; in [3], 6.03%; in assay [4] it was -4.4%; in assay [5], 0.588%; in [6], 2.73%. The Percent Effect in assay [7] worked out at 1.6%; in assay [8], 17.1%; in assay [9], 1.07%; in assay [10], 5%; in assay [11] it was 2.02%.
As for `CN1[C@H](Cn2cncn2)C[C@@H]2CN(Cc3cccc(C#N)c3)CC[C@@H]21`, the Percent Effect was -1.53% in [1]; 13.5% in assay [2]; -0.719% in [3]; -6.04% in assay [4]; 0% in assay [5]; -2.5% in assay [6]. The Percent Effect in [7] is 15%; in assay [8], -2.04%; in assay [9] it was 9.9%; in assay [10], 13.4%; in assay [11], 2.31%.
`Cc1nc(CN2C(=O)CC[C@H]3[C@@H]2CCN3C(=O)c2ccsc2)cs1`: the Percent Effect is 2.29% in assay [1]; 10.8% in [2]; 2.71% in assay [3]; -8.13% in [4]; 4.2% in assay [5]; -1.59% in [6]. Moreover, the Percent Effect in assay [7] was 28%; in assay [8], -19.9%; in [9], 5.41%; in assay [10], 15.4%; in assay [11], -0.758%.

The values are drawn from ChEMBL document CHEMBL3988442, “University of Dundee, Small-Polar-MMV Screening Library” (2021).
